# Screening data (PubChem BioAssay)
# Rows were chosen to be rich in hits. Some 19% of all compounds tested hit in one or more screens of this group.
# HT1080-NT tox: kills 2HG-producing HT-1080-NT fibrosarcoma cells | Potency, µM (top dose mostly 46.1 µM), for inactives: at the top dose activity, negative = less viability, hits mostly cytotoxic | actives 1.6% (n = 360,000) | HT-1080-NT fibrosarcoma viability, CellTiter-Glo ATP luminescence, 48 h;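 further: NT is the 2HG producing partner of a matched IDH1 knockdown line; potency means the concentration at half of the fitted maximal effect; 0% = DMSO-treated cells and -100% = media-only wells without cells; nearly all actives have a fitted effect of over 55% in size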
#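 Read-out is CellTiter-Glo luminescence after 10 minutes at room temperature, following 48 hours' compound treatment of HT-1080-NT cells (750 cells/well, RPMI, 5% FBS, 37 degrees C).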
# IL1B secr inh: blocks inflammasome-driven IL-1 beta release; THP-1 LPS/ATP IL-1B secretion, AlphaLISA, 16 h; active compounds read low; activity change, % at 57.5 µM; actives 4.7% (n = 360,000); in the data active means activity change below about -50%; inconclusive means mostly about -30% to -49%
#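 Secreted IL-1B measured by AlphaLISA bead assay after 16 h compound exposure of THP-1 cells; compounds (final up to 57.5 uM) added 1 h before LPS (250 ng/mL) and ATP (1.25 mM) stimulation; lower signal means less secretion.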
# TDP1 cell noCPT: qHTS for Inhibitors of human tyrosyl-DNA phosphodiesterase 1 (TDP1): qHTS in cells in absence of CPT | DT40 Tdp1-/- hTDP1 cells, no CPT, ATP luminescence, 48 h | Potency, µM (series often up to 46.2 µM), for inactives: at the top dose activity change, negative = growth inhibition, usual class: inhibitors | actives 15% (n = 420,000); further: potency means the concentration at half of the fitted maximal effect; nearly all actives have a fitted effect of over 55% in size
#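 Readout: luminescence from CellTiter-Glo after 30 min in the dark at RT. Cells: DT40 Tdp1-/- with stable hTDP1, 400/well. Exposure: compounds alone, ≥48 hr, 37 °C.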
# TDP1 cell CPT: growth inhibition of DT40 Tdp1-/-;hTDP1 cells with camptothecin (screen for TDP1 inhibitors); chicken DT40 Tdp1-/-;hTDP1 cells + 20 nM CPT, ATP luminescence, 48 h; Potency, µM (highest dose often 46.2 µM), for inactives: at the highest dose activity change, negative = growth inhibition, most hits filed as inhibitors; actives 12% (n = 420,000); AID 686979; further: potency means the concentration at half of the fitted maximal effect; nearly all actives have a fitted effect of over 55% in size
#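 Cell growth measured by CellTiter-Glo luminescence after a minimum 48 h, 37 C compound exposure with 20 nM CPT in Tdp1-knockout DT40 cells stably expressing hTDP1, seeded 400/well; qHTS titration format.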
# HT1080 IDH1KD tx: kills HT-1080 cells with IDH1 knockdown; HT-1080 IDH1 knockdown viability, ATP luminescence, 48 h; Potency, µM (doses to about 46.1 µM), inactives show at the top dose activity, negative = toxicity, hits mostly cytotoxic; actives 2% (n = 360,000); AID 686971;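 further: potency means the concentration at half of the fitted maximal effect; 0% = DMSO wells and -100% = cell-free medium wells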
#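 Cytotoxicity counter-line: IDH1KD HT-1080, 48 h, CellTiter-Glo. Curves classed by r2, magnitude and activity.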
# Numbers without * were called inactive; u = inconclusive; x = not tested or not shown; [ ] = remark or other dose. Unless noted, the call rests on the fitted dose curve; in most records, active means well fitted curve in the direction sought with a large enough effect; inconclusive means small, poorly fitted or top-dose-only effect, or another doubt; inactive means no such curve, though single readings can be large; an effect the other way counts as inactive or inconclusive. Unless noted, on the % scale 0 is the no-effect control and ±100 the full control effect.
SMILES,HT1080-NT tox,IL1B secr inh,TDP1 cell noCPT,TDP1 cell CPT,HT1080 IDH1KD tx
Cc1ccc(S(=O)(=O)Nc2ccc(N(C)S(=O)(=O)c3ccc(C)cc3)cc2)cc1,-30%,-28,u,2%,u
Cn1cc(Cl)c(C(=O)OCC(=O)c2ccccc2)n1,17%,-8,4%,-4%,12%
CCCCn1nnnc1C(c1ccccc1)N1CCN(c2ccccn2)CC1 (configuration not stated),15%,u,16µM*,-46%,10%
CCOc1ccc(NC(=O)c2nc(SCc3ccccc3F)ncc2Cl)cc1,x,x,-23%,-9%,x
CCN1CCN(c2ccccc2NC(=O)c2ccc(-n3cccn3)cc2)CC1,-6%,u,-16%,u,-4%
COc1ccc(N(CC(=O)NCCc2ccccc2)C(=O)c2csnn2)cc1OC,12%,10,20%,1%,7%
Cc1ccc(/C=N/n2c(-c3cccnc3)n[nH]c2=S)s1,7%,-54*,-20%,0%,15%
C/C=C/C(=O)OCC(=O)Nc1ccccc1Br,1%,-7,4%,1%,-14%
CCCCCCSc1cc(C)nc2ncnn12,0%,42,12µM*,16µM*,2%
COc1ccc2c(C)c(CC(=O)NCCc3ccc(Cl)cc3)c(=O)oc2c1C,x,x,-1%,-1%,x
O=S(=O)(c1cccc(F)c1)N1CCC(CO)(Cc2cccc(F)c2)CC1,-25%,-8,u,5%,-12%
CCCCOC(=O)n1c(=O)oc2cc(S(=O)(=O)N3CCCCC3)ccc21,-11%,0,u,u,-17%
OCC1(CCc2ccccc2)CCCN(CCCC(F)(F)F)C1 (configuration not stated),-4%,-10,0%,-11%,-9%
COCCN1CC(CNC(=O)c2cc(COc3ccc(C)c(C)c3)on2)CC1=O (configuration not stated),8%,9,0%,-21%,4%
CC(C)(C)OC(=O)N(CCc1ccccc1)Cc1ccccc1OCc1cccc(NC(=O)/C=C/c2ccccc2)c1,5%,-20,7.3µM*,9.2µM*,14%
COC(=O)[C@]1(C)N[C@H](CN(C)C(=O)Nc2ccccc2)[C@@H]2C(=O)N(Cc3ccccc3)C(=O)[C@@H]21,5%,-13,-1%,18%,3%
Cc1ccc(NC(=O)COC(=O)CN2C(=O)c3ccccc3C2=O)cc1,0%[9.24 µM],15,3%,6%,3%
COc1cccc(C(O)c2nc(-c3cc(F)cc(F)c3)cs2)c1 (configuration not stated),0%,-20,u,21µM*,-1%
CCC(C(=O)Nc1sc(C(N)=O)c(C)c1C(=O)OC)c1ccccc1 (configuration not stated),u,57,-23%,-5%,u
Cn1c(NCCO)nc2c1c(=O)n(Cc1ccccc1Cl)c(=O)n2C,x,x,0%,-25%,x
CN1CCN(C2=Cc3ccc(Cl)cc3Sc3ccc(F)cc32)CC1,u,-71*,21µM*,23µM*,u
O=C(c1ccccc1)c1nn(-c2ccccc2)c(=O)cc1-c1ccccc1,25%,-10,u,u,14%
Cc1cc(/C=N/Nc2ccc([N+](=O)[O-])cn2)c(C)n1-c1ccccc1,3%,7,u,18µM*,5%
Cc1cc([N+](=O)[O-])ccc1NC(=O)Cc1ccc(F)cc1,3%,-59*,-3%,6%,3%
COc1ccc(C(=O)C(=NN)c2ccccc2)cc1,1%,0,-5%,-12%,-7%
SMILES,HT1080-NT tox,IL1B secr inh,TDP1 cell noCPT,TDP1 cell CPT,HT1080 IDH1KD tx
CCCCCc1c(-c2ccccc2OC)ncn1CCc1ccccc1OC,16µM*,-95*,5.2µM*,5.2µM*,16µM*
Cc1ccc(C(=O)N2CCN(c3ccccn3)CC2)cc1Cl,7%,4,-24%,-2%,6%
COc1cc(C(=O)NCCCN2CCCC2=O)ccc1OCc1ccc(Cl)cc1Cl,11%,-52*,18µM*,13µM*,6%
CNc1nc(-c2ccccc2C)nc2ccccc12,x,x,-20%,u,x
O=C(Nc1ccncc1)c1cc2ccccc2cc1O,u,-88*,12µM*,u,u
COc1ccc(-c2csc(NC(C)c3nc4cc(Cl)c(Cl)cc4n3CCCO)n2)cc1 (configuration not stated),u,-26,15µM*,u,u
N#Cc1ccc(-c2ccc(OCC(O)CN3CCOCC3)cc2)cc1 (configuration not stated),4%,1,-39%,u,2%
O=C(COC(=O)c1cc(=O)[nH]c2ccccc12)NCc1ccccc1Cl,1%,40,8%,1%,7%
CSc1nnc(CNC(=O)c2cccc3ccccc23)n1-c1ccccc1C,x,x,1%,20%,x
COc1ccc(S(=O)(=O)N(CC(=O)NCc2ccco2)c2ccc(C)cc2)cc1OC,-6%,7,-16%,0%,-4%
COc1ccc(-c2ccc(F)cc2)cc1[C@H]1[C@H]2C=CC[C@@H](C)[C@@H]2C(=O)N1Cc1ccccc1,u,-5,u,u,u
CSc1ccc(C(O)c2ncc(-c3cccc(F)c3)[nH]2)cc1 (configuration not stated),4%,0,u,15µM*,-13%
C#CC1(O)CCC2C3CCc4cc(O)cc(C)c4C3CCC21C (configuration not stated),0%,2,u,16µM*,-13%
COc1cccc(C(=O)O/N=C(\N)c2ccccn2)c1OC,-12%,-5,7.3µM*,u,-7%
O=C(Nc1ccc(F)cc1)c1cccc(N2C(=O)C3C4C=CC(C5CC45)C3C2=O)c1 (configuration not stated),-10%,-75*,u,16µM*,-21%
CCN(CC)c1ccc(N)cc1,8.2µM*,-66*,1.6µM*,1.8µM*,15µM*
O=C(O)CSc1cc(C(F)(F)F)nc(-c2ccccn2)n1,-3%,38,1%,-40%,-3%
CCOC(=O)c1ccc(N2C(=O)c3[nH]nc(-c4ccc(C)cc4)c3C2c2cccc(F)c2)cc1 (configuration not stated),x,x,u,23µM*,x
Cc1ccc(CNC(=O)c2ccc(N3CCCC3)c(NC(=O)Nc3ccc(C)cc3)c2)cc1,x,x,23µM*,15µM*,x
